PubChem BioAssay (NCATS)
Results filed as inconclusive are left out. Active and inactive are the calls of the source. Calls come from the whole dose curve; as a rule, active = well fitted curve in the direction sought with a large enough effect; inconclusive = small, poorly fitted or top-dose-only effect, or another doubt; inactive = no such curve, though single readings can be large; an effect the other way counts as inactive or inconclusive.

Key:
[1] = tested on: NAD(P)H diaphorase (Clostridium kluyveri); assay: Diaphorse counterscreen qHTS: Assay Interference Panel against the NCATS CANVASS Library (AID 1347362)
Summary of the method: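 Counterscreen for coupling-enzyme interference: resorufin fluorescence from resazurin/NADH turnover, read after 5 min at room temperature. Compounds were tested over an 11-point series after 15 min dark preincubation with diaphorase in PBS-Tween.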

[2] = biological target: Luciferin 4-monooxygenase (Photinus pyralis) (UniProt P08659); assay: Firefly luciferase counterscreen qHTS: Assay Interference Panel against the NCATS CANVASS Library (AID 1347363)
Chain of Luciferin 4-monooxygenase (Photinus pyralis) (P08659 whole entry, looked up): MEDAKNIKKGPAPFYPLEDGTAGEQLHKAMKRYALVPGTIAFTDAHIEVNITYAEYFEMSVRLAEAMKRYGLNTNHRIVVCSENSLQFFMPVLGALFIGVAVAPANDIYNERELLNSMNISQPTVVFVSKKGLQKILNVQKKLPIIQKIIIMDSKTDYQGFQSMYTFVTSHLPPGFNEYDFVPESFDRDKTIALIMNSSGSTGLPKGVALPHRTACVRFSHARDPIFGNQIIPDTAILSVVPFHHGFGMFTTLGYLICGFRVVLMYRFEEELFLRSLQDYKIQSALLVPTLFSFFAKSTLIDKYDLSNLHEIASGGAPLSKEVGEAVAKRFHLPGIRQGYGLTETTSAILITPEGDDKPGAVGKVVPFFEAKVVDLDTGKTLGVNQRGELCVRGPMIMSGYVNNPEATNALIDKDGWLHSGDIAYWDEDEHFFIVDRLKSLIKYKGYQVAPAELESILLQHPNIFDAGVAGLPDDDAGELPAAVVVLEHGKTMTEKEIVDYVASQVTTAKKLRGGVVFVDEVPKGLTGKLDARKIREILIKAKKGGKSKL
Summary of the method: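 Luminescence inhibition readout: compounds (11-point qHTS) sat 15 min at room temperature with substrate mix (0.013 mM luciferin and ATP), then firefly luciferase was added and signal read 5 min later.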

[3] = KB-8-5-11 Cancer Cell Toxicity qHTS against the NCATS CANVASS Library (AID 1347364); note: nearly all actives have a fitted effect of over 75% in size
Summary of the method: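 Terse: KB-8-5-11, 500 cells/well, 72 hr, 37C/5% CO2, 11-pt titration, CellTiter-Glo readout; confirmatory runs ± 1uM tariquidar in medium.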

[4] = KB-3-1 Cancer Cell Toxicity qHTS against the NCATS CANVASS Library (AID 1347366); note: nearly all actives have a fitted effect of over 75% in size
Summary of the method: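 500 KB-3-1 cells/well; compounds pin-transferred, 11-pnt series; 72 hr, 37C/5% CO2; CellTiter-Glo, 10 min RT; luminescence read-out.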

[5] = qHTS for ATAD5 Agonist screened against the NCATS CANVASS Library (AID 1347367)
Summary of the method: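 Luminescence read-out: ATAD5-driven luciferase in stably transfected HEK 293T cells, which rises post-transcriptionally with DNA damage. Cells were exposed 16hr at 37C to test compound; a CellTiter-Fluor fluorescence read (1hr) measured viability first.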

[6] = MCF7 Cancer Cell Toxicity qHTS against the NCATS CANVASS Library (AID 1347369)
Summary of the method: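 Luminescent ATP signal (CellTiterGlo) served as the cytotoxicity read-out after MCF7 breast cancer cells had been incubated 72 hr at 37C with natural products in an 11-point titration.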

[7] = qHTS for ATAD5 Antagonist screened against the NCATS CANVASS Library (AID 1347370);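 note: HEK293T cells carrying an ATAD5 luciferase reporter co-treated with 10 µM 5-fluorouridine; nearly all actives have a fitted effect of over 65% in size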
Summary of the method: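 Compounds (11-point) co-dosed with 10 µM 5-FUrd for 16 h at 37 °C onto HEK293T-ATAD5 luciferase reporter cells. Viability measured by CellTiter-Fluor fluorescence, then ATAD5 reporter signal by luminescence.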

[8] = J3T Cancer Cell Toxicity qHTS against the NCATS CANVASS Library (AID 1347371);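 note: J3T is a canine glioma cancer cell line seeded at 500 cells per well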
Summary of the method: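 Luminescence from CellTiterGlo, reporting cellular ATP, serves as the viability measure after 72 hr compound treatment of J3T canine glioma cells seeded at 500 cells/well.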

[9] = biological target: Nuclear receptor subfamily 1 group I member 3 (Homo sapiens) (UniProt Q14994); assay: qHTS for Constitutive Androstane Receptor (CAR) Antagonist screened against the NCATS CANVASS Library (AID 1347372);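 note: cells stimulated with 50 nM CITCO agonist so inhibition reflects antagonism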
Chain of Nuclear receptor subfamily 1 group I member 3 (Homo sapiens) (Q14994 whole entry, looked up): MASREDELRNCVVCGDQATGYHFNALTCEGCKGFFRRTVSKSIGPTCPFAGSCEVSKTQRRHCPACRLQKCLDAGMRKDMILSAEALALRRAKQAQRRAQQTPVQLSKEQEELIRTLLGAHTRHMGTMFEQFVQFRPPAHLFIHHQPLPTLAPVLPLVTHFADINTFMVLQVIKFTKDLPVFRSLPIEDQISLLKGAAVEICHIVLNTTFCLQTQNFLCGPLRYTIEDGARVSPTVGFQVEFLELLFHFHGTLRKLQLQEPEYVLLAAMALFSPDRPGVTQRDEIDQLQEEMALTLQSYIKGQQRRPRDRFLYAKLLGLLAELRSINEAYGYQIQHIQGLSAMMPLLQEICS
Summary of the method: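 Antagonist mode: compound added alongside 50 nM CITCO to HepG2-hCAR-CYP2B6 reporter cells, 24hr at 37C. Viability by CellTiter-Fluor fluorescence, then CAR-driven luciferase by ONE-Glo luminescence.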

[10] = biological target: Nuclear receptor subfamily 1 group I member 3 (Homo sapiens) (UniProt Q14994); assay: qHTS for Constitutive Androstane Receptor (CAR) Agonist screened against the NCATS CANVASS Library (AID 1347373);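 note: every well also contained 1.5 µM PK11195 alongside the test compound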
Summary of the method: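 Cells were plated and allowed to attach for 4hr, then dosed with compound in an 11-point series alongside 1.5uM PK11195. After 24hr at 37C, viability was measured fluorometrically and CAR-driven CYP2B6 reporter luminescence was recorded.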

[11] = 10-beta competent E. coli microbial cell viability qHTS against the NCATS CANVASS Library (AID 1347376)
Summary of the method: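 Bacterial suspension diluted to 0.2 OD was dosed with compounds, 11-point series, then held overnight at 37C. BacTiter-Glo reagent was added, and after 20 min at room temperature ATP-dependent luminescence was measured.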

[12] = DH5-alpha competent E. coli microbial cell viability qHTS against the NCATS CANVASS Library (AID 1347377); conditions: BacTiter-Glo ATP luminescence, overnight; at 46.1 µM (top of the series)
Summary of the method: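 Bacteria were dispensed at 0.2 OD, then compounds were pin-transferred. Plates were incubated overnight at 37C, after which BacTiter-Glo was added and luminescence measured 20 min later.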

[13] = qHTS for H2AX Agonists against the NCATS CANVASS Library (AID 1347378)
Summary of the method: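 TR-FRET readout (ex 320 nm, em 665/620 nm ratio) of phospho-H2AX (S139) in CHO-K1 lysates. Cells treated 3 hr at 37C with compound titration, 0.76% DMSO; lysis 30 min, antibody detection 24 hr at RT.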

[14] = qHTS for Inflammasome Signaling Inhibitors: IL-1-beta AlphaLISA screen against the NCATS CANVASS Library (AID 1347379); conditions: THP-1 LPS/ATP, IL-1B AlphaLISA secretion, 16 h; at 57.5 µM (top of the series);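 note: human THP-1 cells primed with LPS then triggered with ATP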
Summary of the method: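 Secreted IL-1B from human THP-1 cells quantified by AlphaLISA 16 hr after compound addition (final up to 57.5 uM). A 1 hr compound pretreatment preceded inflammasome activation with 250 ng/mL LPS plus 1.25 mM ATP (final).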

[15] = qHTS for Antimalaria activity screened against the NCATS CANVASS Library (AID 1347380);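 note: Plasmodium falciparum strain Dd2 asexual parasites grown in red blood cells; nearly all actives have a fitted effect of over 40% in size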
Summary of the method: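 Compounds are titrated over 11 concentrations onto Dd2 parasite cultures (0.3% parasitemia, 2.5% hematocrit). Growth over 72 h at 37C in low oxygen is measured as SYBR Green DNA fluorescence after lysis.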

[16] = Inflammasome Signaling qHTS Counterscreen: IL-1-beta AlphaLISA counterscreen against the NCATS CANVASS Library (AID 1347381);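 note: cell-free check with purified IL-1β in medium and no THP-1 cells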
Summary of the method: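 Purified IL-1-beta (4 pg/well) + compound, 11-pt conc. series; acceptor beads 6 ug/mL + biotin-Ab 0.6 nM final, 1 h RT; SA-donor 24 ug/ml final, 30 min dark RT; read ex 680/em 615.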

[17] = Cytotoxicity qHTS for assessment of Hepg2 cells membrane integrity screened against the NCATS CANVASS Library (AID 1347387)
Summary of the method: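 Cells were seeded at 2000 per well and left overnight to attach. Compounds were pin-transferred to give 0.59 nM - 46 uM in an 11-point series and incubated 5 hr at 37C. CytoTox-ONE reagent was added and, after 10 min at room temperature, fluorescence (ex 560, em 590 nm) was read.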

[18] = qHTS for Activators of p53 Stress Response Pathway screened against the NCATS CANVASS Library (AID 1347388)
Summary of the method: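 Beta-lactamase reporter driven by p53 response elements in HCT-116 cells, read as the 460 nm/530 nm emission ratio after CCF4 loading, following 16 h of exposure to an 11-point series. Cell viability was measured in the same wells by CellTiter-Glo luminescence.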

[19] = qHTS assay for small molecule disruptors of mitochondrial membrane potential screened against the NCATS CANVASS Library (AID 1347389); note: nearly all actives have a fitted effect of over 60% in size
Summary of the method: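 Mitochondrial depolarization in HepG2 cells is scored as a falling aggregate-to-monomer fluorescence ratio after 1 hr compound exposure and 30 min staining with Mito-MPS dye at 37C, each compound tested as an 11-point titration.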

[20] = Secretion counterscreen for inhibitors of the SERCaMP assay screened against the NCATS CANVASS Library (AID 1347390);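 note: light from luciferase secreted into medium read as a measure of general secretion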
Summary of the method: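 Luminescence from constitutively secreted GLuc in SH-SY5Y-GLuc STOP cells, read after coelenterazine addition, served as read-out. Compounds tested 0.001 - 77 uM for 20 h at 37C; Brefeldin A as positive control.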

Measured: outcome

COc1ccc2[nH]cc(CCNC(C)=O)c2c1
inactive: all assays above
